An excerpt weighted towards active compounds, which were near 11% of everything screened.
FLuc inh = blocks purified firefly luciferase enzyme activity | Potency, µM (highest dose often 115 µM), hits mostly inhibitors | purified P. pyralis luciferase, luminescence, biochemical | P08659 | 76,000 tested, 2.5% active; further: nearly all actives have a fitted effect of over 65% in size
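Cell-free enzyme assay, 10nM P. pyralis luciferase, luciferin and ATP each at 10uM. Inhibition profiled over a 6-point titration, read as luminescence.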
3T3 cytotox = kills NIH 3T3 cells | NIH 3T3 viability, CellTiter-Glo ATP luminescence, 48-72 h | Potency, µM (highest dose often 96.7 µM), actives largely listed as inhibitors | 94,000 tested, 4.3% active; further: nearly all actives have a fitted effect of over 55% in size
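Cytotoxicity was measured by CellTiter-Glo ATP luminescence after 48 or 72 h compound exposure at 37 °C. Mouse NIH 3T3 fibroblasts were seeded at 400 cells/well and dosed by 23 nL pin transfer.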
HEK cytotox = cytotoxic compounds in HEK 293 cells | Potency, µM (series often up to 115 µM), most hits filed as inhibitors | AID 1345083 | HEK 293 viability, ATP luminescence (CellTiter-Glo), 48-72 h | 94,000 tested, 6.6% active; further: nearly all actives have a fitted effect of over 60% in size
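qHTS cytotoxicity; HEK 293, 250 cells/well; compound pinned; 48 or 72 hr, 37 degree Celsius, 5% CO2, 95% humidity; CellTiter-Glo, 10 min RT; luminescence (ATP).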
NPR1 antag = human Npr1 receptor antagonism | HEK293 hNpr1 GloSensor cGMP, ANP-stimulated luminescence | P16066 | 76,000 tested, 1.6% active | AID 1347048 | Potency, µM (doses to about 46.3 µM), actives largely listed as inhibitors; calls by dose curve; further: nearly all actives have a fitted effect of over 60% in size
Target sequence (P16066 whole entry, looked up): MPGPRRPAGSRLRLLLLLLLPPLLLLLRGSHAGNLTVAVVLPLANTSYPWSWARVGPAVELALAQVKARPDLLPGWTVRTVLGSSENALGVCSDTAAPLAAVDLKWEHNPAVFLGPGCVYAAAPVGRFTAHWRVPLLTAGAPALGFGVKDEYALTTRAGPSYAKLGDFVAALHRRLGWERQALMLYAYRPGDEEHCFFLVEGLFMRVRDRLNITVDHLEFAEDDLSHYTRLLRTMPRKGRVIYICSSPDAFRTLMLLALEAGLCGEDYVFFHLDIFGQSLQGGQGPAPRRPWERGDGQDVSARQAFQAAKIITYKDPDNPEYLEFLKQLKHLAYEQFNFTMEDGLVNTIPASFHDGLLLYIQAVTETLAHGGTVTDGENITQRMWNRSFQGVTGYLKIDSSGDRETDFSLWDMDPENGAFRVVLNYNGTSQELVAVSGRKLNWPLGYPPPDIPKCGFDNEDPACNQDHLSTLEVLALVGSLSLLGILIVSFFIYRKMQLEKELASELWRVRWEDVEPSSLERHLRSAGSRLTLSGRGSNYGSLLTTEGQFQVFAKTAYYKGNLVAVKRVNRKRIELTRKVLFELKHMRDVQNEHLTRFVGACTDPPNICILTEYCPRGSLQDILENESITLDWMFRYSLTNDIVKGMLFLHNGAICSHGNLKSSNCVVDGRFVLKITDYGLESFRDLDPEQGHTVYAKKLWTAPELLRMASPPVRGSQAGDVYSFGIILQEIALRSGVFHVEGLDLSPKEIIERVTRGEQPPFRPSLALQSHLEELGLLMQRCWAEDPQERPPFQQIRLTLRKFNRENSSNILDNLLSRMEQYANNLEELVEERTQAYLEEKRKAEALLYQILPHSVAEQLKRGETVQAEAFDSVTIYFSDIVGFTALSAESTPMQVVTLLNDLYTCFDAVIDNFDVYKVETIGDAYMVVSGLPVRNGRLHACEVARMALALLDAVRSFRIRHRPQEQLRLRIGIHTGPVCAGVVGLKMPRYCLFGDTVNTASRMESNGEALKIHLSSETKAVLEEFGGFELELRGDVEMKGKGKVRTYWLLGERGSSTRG
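HEK293 cells stably expressing human Npr1 and cGMP GloSensor pGS-40F, loaded 2 h with 2% GloSensor reagent, given compound 30 min at room temperature. Luminescence read before and 20 min after 0.1 nM hNppA.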
Numbers stand for hits. Unless noted, the call rests on the fitted dose curve; in most records, active means well fitted curve in the direction sought with a large enough effect; inconclusive means small, poorly fitted or top-dose-only effect, or another doubt; inactive means no such curve, though single readings can be large; an effect the other way counts as inactive or inconclusive.

Cc1nn2c(c1-c1cccnc1N1CCOCC1)N(CCC(C)C)CCC2 was read as FLuc inh inactive, 3T3 cytotox inconclusive, HEK cytotox 39.8µM and NPR1 antag inactive.
Screening N#Cc1ccc(S(=O)(=O)N2CC(n3cc(C(=O)N4CCOCC4)nn3)C2)cc1 returned 3T3 cytotox inactive and HEK cytotox inactive.
For COC1CN(c2ccc(C)cc2)C12CCN(C(=O)c1cccnc1)CC2 (configuration not stated) the results were 3T3 cytotox inactive and HEK cytotox inactive.
Screening c1ccc2c(c1)COC1(CCNC1)CN2CC1CCCC1 (configuration not stated) returned 3T3 cytotox 35µM and HEK cytotox 50µM.
Screening CC1=C[C@@H](CO)[C@H](C(C)C)C[C@H]1CC(=O)N1CCN(c2ccccn2)CC1 returned FLuc inh inconclusive, 3T3 cytotox inconclusive, HEK cytotox 100µM and NPR1 antag inactive.
For Cc1noc2c(NC3CCN(C)CC3)cc(-c3cccs3)nc12 the results were FLuc inh inactive, 3T3 cytotox inconclusive, HEK cytotox 79.4µM and NPR1 antag inactive.
For CC(C)(C)c1cc(C(=O)N2CCOCC2)nn2cccc12 the results were 3T3 cytotox inactive and HEK cytotox inactive.
`O=C1CC2(CCN(C(=O)C3CCN(C(=O)c4ccc(F)cc4)CC3)CC2)Oc2ccccc2N1` gave 3T3 cytotox inactive and HEK cytotox inconclusive.
Screening CNC(=O)N1CCC(C2CCN(Cc3ccc(F)c(OC)c3)C2)CC1 (configuration not stated) returned FLuc inh inactive, 3T3 cytotox inactive, HEK cytotox inactive and NPR1 antag inactive.
`O=C1N(Cc2ccccc2)c2ccccc2C12CCN(Cc1ccccc1)C2` (configuration not stated) gave FLuc inh inactive, 3T3 cytotox inconclusive, HEK cytotox inconclusive and NPR1 antag inactive.
For Cc1nnc(-c2cc(-c3cccc(F)c3)ccn2)n1CCN1CCOCC1 the results were FLuc inh inactive, 3T3 cytotox 22.4µM, HEK cytotox inconclusive and NPR1 antag inactive.
O=C(Nc1ncc(-c2cccc(F)c2)c2c1OCC2)c1ccc(F)c(Cl)c1 was read as FLuc inh inactive, 3T3 cytotox inconclusive, HEK cytotox 35µM and NPR1 antag inactive.
For COC(=O)NC1CCN(Cc2ccc(-c3ccsc3)cc2)C1 (configuration not stated) the results were 3T3 cytotox inconclusive and HEK cytotox 100µM.
`CN(C)c1ccc(CN2CC[C@H](c3nc4ccc(C(F)(F)F)cc4[nH]3)C2)cc1` gave FLuc inh inactive, 3T3 cytotox 31.6µM, HEK cytotox 31.6µM and NPR1 antag inconclusive.
`Fc1cccc(CN2CCO[C@@H](COc3ccccn3)[C@@H]2c2ccccc2)c1` gave 3T3 cytotox 35µM and HEK cytotox inconclusive.
For Cc1ccc(CN2CCC(N3C(=O)c4c(c(C)nn4-c4ccccc4)C3C3CC3)CC2)cc1 (configuration not stated) the results were 3T3 cytotox inactive and HEK cytotox inactive.
For Cn1cccc1CN1CCC(N2C(=O)C(OCC3CC3)C23CCCCC3)CC1 (configuration not stated) the results were FLuc inh inactive, 3T3 cytotox inconclusive, HEK cytotox 44.7µM and NPR1 antag inactive.
`Cn1cccc1CN1CCC2(COc3ccccc3C(=O)N2)C1` (configuration not stated) gave FLuc inh inactive, 3T3 cytotox inconclusive, HEK cytotox inconclusive and NPR1 antag inactive.
CC(=O)Nc1ccc(CN2CCCC23Cc2ccccc2CN(C(=O)CCC(=O)O)C3)cc1 (configuration not stated) was read as 3T3 cytotox inactive and HEK cytotox inactive.
Cc1noc(C)c1-c1cc2c(cc(C)n2CCN(C)C)c(-c2cccc(O)c2)n1 was read as FLuc inh inactive, 3T3 cytotox inconclusive, HEK cytotox 56.2µM and NPR1 antag inactive.
`COc1cccc(-c2ccc(C(=O)NCCNC(=O)c3ccc(Cl)nc3)cc2)c1` gave 3T3 cytotox inactive and HEK cytotox inconclusive.
`O=C(NCCn1ccn2nc(-c3ccc(F)cc3)cc2c1=O)c1n[nH]c2c1CCCC2` gave FLuc inh 0.4µM, 3T3 cytotox inconclusive, HEK cytotox inconclusive and NPR1 antag inconclusive.
Screening COCC1CN(Cc2ccc(Cl)cc2)CC12CCNCC2 (configuration not stated) returned FLuc inh inactive, 3T3 cytotox inconclusive, HEK cytotox inconclusive and NPR1 antag inactive.
COc1cccc(-c2ccc(CN3CCCC3C(=O)NCC3CC3)cc2)c1 (configuration not stated) was read as 3T3 cytotox inconclusive and HEK cytotox 44.7µM.
Screening COc1cccc(-c2ccc(CN3CCCC(NC(=O)C(C)C)C3)cc2)c1 (configuration not stated) returned 3T3 cytotox inconclusive and HEK cytotox 39.8µM.
Screening Cc1cccc(CNC(=O)c2c(C)noc2-c2ccccc2Cl)c1 returned FLuc inh inactive, 3T3 cytotox inconclusive, HEK cytotox inconclusive and NPR1 antag inactive.
Screening O=C(NC1CCCC1)N1CCCC1C(=O)N1CCCC1c1nc2ccncc2[nH]1 (configuration not stated) returned 3T3 cytotox inactive and HEK cytotox inactive.
`c1ccc(-c2cnc3n[nH]c(-c4ccccc4)c3n2)cc1` gave FLuc inh inactive, 3T3 cytotox inconclusive, HEK cytotox 100µM and NPR1 antag inactive.
For CC1(c2ccccc2)N(Cc2cccnc2)C(=O)OC12CCN(C(=O)c1ccc(Oc3ccccc3)cc1)CC2 (configuration not stated) the results were FLuc inh inactive, 3T3 cytotox inconclusive, HEK cytotox 25.1µM and NPR1 antag inactive.
Screening CCCN(C)c1nccnc1OC1CCN(C(=O)C2CC2)C1 (configuration not stated) returned FLuc inh 40µM, 3T3 cytotox inconclusive, HEK cytotox inactive and NPR1 antag inactive.
`COc1ccc(-c2cnc3n[nH]c(-c4sccc4C)c3n2)cc1` gave FLuc inh inactive, 3T3 cytotox inconclusive, HEK cytotox inconclusive and NPR1 antag inactive.
For Cc1cc(C(=O)N2CCC3(CC2)c2[nH]c4ccccc4c2CCN3C)n(C)n1 the results were FLuc inh inactive, 3T3 cytotox inactive, HEK cytotox 40µM and NPR1 antag inactive.
Cc1ccc(-c2cc(C(=O)NCc3cccnc3)c3c(c2)ncn3C)cn1 was read as FLuc inh inactive, 3T3 cytotox 100µM, HEK cytotox inactive and NPR1 antag inactive.
For FC(F)(F)c1ccc(CN2CC[C@H](c3nc4ccccc4[nH]3)C2)cc1 the results were FLuc inh inactive, 3T3 cytotox 28.2µM, HEK cytotox 35.5µM and NPR1 antag inconclusive.
For O=C(c1cccnc1)N1CCCC(n2cc(-c3nc(-c4ccccc4)no3)nn2)C1 (configuration not stated) the results were FLuc inh inactive, 3T3 cytotox inactive, HEK cytotox inconclusive and NPR1 antag inconclusive.

From PubChem
